# Tested on: RARa:RXR (NR concentration 270 nM, RXRa partner concentration 90 nM)
# Assay: PBM binding z-score (relative to random genomic background probes); higher = stronger binding; sequences stand for … in GC…GCGATTGACAGCGTAGAATGAAGG
# Procedure, shortened: (§1)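 Regression normalization was applied to scanned fluorescence from custom Agilent 4×180K protein-binding microarrays. Before scanning, arrays were incubated 1 h with ligand-free nuclear receptor dimers, and binding was detected with antibodies against each partner (one per run). Binding z-scores use the random background probes as reference.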
row,Sequence,PBM binding z-score
1,CCTAGTTGGTCAGCAGGTCACACACCGGATATGA,3.23
2,AGTCAAAGTTCAGGAGGAGGTAACGTAAAGCACG,3.17
3,CCAGACAGGTGAGAAGTTAACTCAGCCTCGATTA,0.0412
4,TCGAGTAGGTTAGTCGGGGCATTAAGCCAACATA,0.471
5,CCTTCTGGGCCACGAAAGGTCATTGATTCAGTGA,5.44
6,TGTCAAAGTTCAAAGGTAACGTTAGTATCCACAC,6.71
7,GCGAGTTGGTCAGTAAAAGGTCACACACCGGTCG,5.93
8,ATATGTAGGTTAAGGGACATTCAGGTTGGTTCGC,1.15
9,CCTATTAGTTGGCCATAAGGGCAACCGAAGCTCG,0.307
10,GCTGCTAGGTCAAATGATGGTCAGCTAAAGCTCG,3.18
11,GCAGACAGGTGAAACGCAGGTCACTCAGGGTGGC,3.45
12,TCTATTAGTTGATTAGGACAACCGAAACAGCGGA,0.862
13,ACTATTAGTTGACTCAGGGCAACCGATACGACGC,0.544
14,ATCTCTACGTAAAGATAGTTCAGTGAATGCAAAT,-0.211
15,CGTTACGGGTCACGAGGTTATAGCACGACGAGCG,5.93
16,TTTCAAAGTTCAAAGGTAACGTAAGTATCCACAC,6.38
17,TCTGGCAGGCCAGAGGGTCACTCAAGAGGTACGG,2
18,TCATATAGGTAAAGGTGTAAGTCGAACGATATGA,0.259
19,TTATATAGGTAAAGGTGAAAGTCGAACGATATGA,1.74
20,GATACAGGGTCACGGCCAGAGTACGCGTATTGAT,6.41

row,Sequence,PBM binding z-score
1,GCTAGCAGGCAATTTGGGTCACTCAATGACGGGC,1.08
2,CCTAGCCGGCCAGGGTCACTCAAGCATTTCGCTT,3.45
3,ACGGACAGGTGAGTGAAGGTAACTCAGCTGGACG,0.477
4,ATCTCTAGGTAACCAAGTTCAGTGGATGCCGAAC,0.454
5,CCTAGCAGGCCAATCTGGGGCACTCAAGGCTTGA,-0.273
6,CGTCCAAGGACAAAGGTCAGTGAAGAGATGACGG,3.79
7,GATACAGGGTCAAGGCTAGAGTACGCGTATTGAT,4.37
8,AATACAGGGTCTTCGTAGGCCAGAGTACGCACAG,0.585
9,CCTACTGGGCCAAGGTCATGGATCAGTCAAAGCA,3.81
10,GGAACGCGGGCAAAGTTGATAGCATCTGTCGACG,0.0758
11,ACTATTAGTTGAGACGATGGCAACCGATAGGTTG,-0.204
12,CAGCCTATGTCAGGGCCAGTATAGGAGGAACGTT,-0.507
13,CCGACTGGGGCTAGGTTACCATAACGCACAGCCA,-0.318
14,CGAACTAGGTCATTGACAGGACTGTGAATAGTAA,1.81
15,CGAACGAGGGCCTGAGTTGATAGCAAATGCCGAT,-0.337
16,GCTAGTAGGCCATTTGGGTCACTCAATGACGGGC,0.598
17,GCTGCTAGGTGAGGTTGGTCAGCTAACGGGTACG,-0.358
18,ATACCAGGGTGATCGTGAGGTCGTTGATACTAAC,2.44
19,GCTAGCAGGCCATTTGGGTGACTCAATGACGGGC,-0.229
20,GCTGCTAGGTCAGGTTGGTCAGCAAACGGGTACG,0.7

# Tested on: RARa homodimer (NR concentration 270 nM)
# Assay: as above
# Procedure, shortened: as §1
row,Sequence,PBM binding z-score
1,CCTAGTTGGTCAGCAGGTCACACACCGGATATGA,1.34
2,AGTCAAAGTTCAGGAGGAGGTAACGTAAAGCACG,1.91
3,CCAGACAGGTGAGAAGTTAACTCAGCCTCGATTA,0.721
4,TCGAGTAGGTTAGTCGGGGCATTAAGCCAACATA,-0.436
5,CCTTCTGGGCCACGAAAGGTCATTGATTCAGTGA,2.53
6,TGTCAAAGTTCAAAGGTAACGTTAGTATCCACAC,1.65
7,GCGAGTTGGTCAGTAAAAGGTCACACACCGGTCG,2.5
8,ATATGTAGGTTAAGGGACATTCAGGTTGGTTCGC,1.63
9,CCTATTAGTTGGCCATAAGGGCAACCGAAGCTCG,0.354
10,GCTGCTAGGTCAAATGATGGTCAGCTAAAGCTCG,-0.123
11,GCAGACAGGTGAAACGCAGGTCACTCAGGGTGGC,-0.516
12,TCTATTAGTTGATTAGGACAACCGAAACAGCGGA,2.34
13,ACTATTAGTTGACTCAGGGCAACCGATACGACGC,0.791
14,ATCTCTACGTAAAGATAGTTCAGTGAATGCAAAT,0.168
15,CGTTACGGGTCACGAGGTTATAGCACGACGAGCG,0.803
16,TTTCAAAGTTCAAAGGTAACGTAAGTATCCACAC,1.45
17,TCTGGCAGGCCAGAGGGTCACTCAAGAGGTACGG,-0.717
18,TCATATAGGTAAAGGTGTAAGTCGAACGATATGA,0.411
19,TTATATAGGTAAAGGTGAAAGTCGAACGATATGA,0.54
20,GATACAGGGTCACGGCCAGAGTACGCGTATTGAT,0.744

row,Sequence,PBM binding z-score
1,GCTAGCAGGCAATTTGGGTCACTCAATGACGGGC,-0.688
2,CCTAGCCGGCCAGGGTCACTCAAGCATTTCGCTT,-0.658
3,ACGGACAGGTGAGTGAAGGTAACTCAGCTGGACG,-0.21
4,ATCTCTAGGTAACCAAGTTCAGTGGATGCCGAAC,0.529
5,CCTAGCAGGCCAATCTGGGGCACTCAAGGCTTGA,-0.87
6,CGTCCAAGGACAAAGGTCAGTGAAGAGATGACGG,1.02
7,GATACAGGGTCAAGGCTAGAGTACGCGTATTGAT,0.567
8,AATACAGGGTCTTCGTAGGCCAGAGTACGCACAG,0.404
9,CCTACTGGGCCAAGGTCATGGATCAGTCAAAGCA,0.247
10,GGAACGCGGGCAAAGTTGATAGCATCTGTCGACG,-0.689
11,ACTATTAGTTGAGACGATGGCAACCGATAGGTTG,0.657
12,CAGCCTATGTCAGGGCCAGTATAGGAGGAACGTT,-0.292
13,CCGACTGGGGCTAGGTTACCATAACGCACAGCCA,-0.21
14,CGAACTAGGTCATTGACAGGACTGTGAATAGTAA,-0.0382
15,CGAACGAGGGCCTGAGTTGATAGCAAATGCCGAT,-0.966
16,GCTAGTAGGCCATTTGGGTCACTCAATGACGGGC,-0.704
17,GCTGCTAGGTGAGGTTGGTCAGCTAACGGGTACG,-0.904
18,ATACCAGGGTGATCGTGAGGTCGTTGATACTAAC,0.625
19,GCTAGCAGGCCATTTGGGTGACTCAATGACGGGC,-1.01
20,GCTGCTAGGTCAGGTTGGTCAGCAAACGGGTACG,-0.687
